Screens from PubChem BioAssay.
MCF10A rerep: induces DNA re-replication in MCF 10a normal breast cells | hit rate 2.9% among 350,000 | Potency, µM (doses to about 46.1 µM), without a hit: at the top dose activity, positive = re-replication, hits mostly activators | MCF 10A DNA re-replication, Hoechst nuclear intensity, 48 h; also: potency is read from the fitted curve at half-maximal effect; % of control where 0% means no effect; nearly all actives have a fitted effect of over 50% in size
PINK1 expr mod: modulators of PINK1 expression; AID 624263; hit rate 0.2% among 410,000; Potency, µM (titrated, usually from 76.6 µM), without a hit: at the highest dose activation (PINK1 increase), hits mostly activators; PINK1 immunofluorescence, high-content cytometry, 24 h; active = well fitted activation curve with a large enough effect; inconclusive = small, poorly fitted or top-dose-only effect; cell line not stated here; also: potency is read from the fitted curve at half-maximal effect; % of control where 0% means no effect; nearly all actives have a fitted effect of over 65% in size
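Stable cell line, 250 cells/well, 12 h attachment; compounds pinned at 5 concentrations, 24 h; CCCP control. Fixed with nuclear dye, primary antibodies 12 h at 10 degrees C, secondary plus cell stain; laser-scanning cytometer read.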
ATXN2 expr inh: reduces ATXN2 reporter expression in HEK-293 cells. Potency, µM (series often up to 57 µM), for the others: at the top dose activity change, negative = inhibition, hits mostly inhibitors. hit rate 0.72% among 360,000. HEK-293 ATXN2-luciferase reporter, luminescence, 24 h; also: potency is read from the fitted curve at half-maximal effect; % is scaled to controls: 0 for no effect and ±100 for the full control effect; nearly all actives have a fitted effect of over 55% in size
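qHTS (up to 57 uM final) was run with 24 h compound exposure of reporter cells at 37 °C. Each well was multiplexed: SteadyGlo luminescence measured ATXN2-luciferase expression after a fluorogenic Gly-Phe-AFC viability readout (25 uM final).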
SW480 rereplic: inducers of DNA re-replication in SW480 colon cancer cells; SW480 DNA re-replication, Hoechst DNA content imaging, 48 h; Potency, µM (top dose mostly 46.1 µM), without a hit: at the highest dose re-replication activation, actives largely listed as activators; hit rate 1.8% among 340,000; AID 624297; also: potency is read from the fitted curve at half-maximal effect; % of control where 0% means no effect; nearly all actives have a fitted effect of over 55% in size
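DNA re-replication was detected as more nuclei of elevated Hoechst intensity after 48 hr exposure to compound (23 nL pinned per well of 250 cells).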
ATXN viability: reduces viability in counter-screen for ATXN expression inhibitors; Potency, µM (doses to about 56.7 µM), usual class: cytotoxic; S2 cells (HEK-293 line with an ATXN2-luciferase reporter) viability, CellTiter-Fluor protease fluorescence, 24 h; hit rate 0.49% among 400,000; also: potency is read from the fitted curve at half-maximal effect; nearly all actives have a fitted effect of over 40% in size
IL-1B inflam inh: inhibitors of inflammasome signaling (IL-1 beta secretion). hit rate 4.7% among 360,000. activity change, % at 57.5 µM. THP-1 LPS/ATP IL-1B secretion, AlphaLISA, 16 h; stronger effect = lower value; in the data active = activity change below about -50%; inconclusive = mostly about -30% to -49%; also: % is scaled to controls: 0 for no effect and ±100 for the full control effect
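Secreted IL-1B measured by AlphaLISA bead assay after 16 h compound exposure of THP-1 cells; compounds (final up to 57.5 uM) added 1 h before LPS (250 ng/mL) and ATP (1.25 mM) stimulation; lower signal means less secretion.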
The depositor's hits bear a star; i = inactive; ? = inconclusive; · = no result shown; ! = a repeat was not active; [ ] = another dose, or the depositor's remark. Shown are actives, neighbours in structure and some others; about 7.1% of the full set was active somewhere. Unless noted, calls follow the shape of the dose curve; as a rule, active = well fitted curve in the direction sought with a large enough effect; inconclusive = small, poorly fitted or top-dose-only effect, or another doubt; inactive = no such curve, though single readings can be large; an effect the other way counts as inactive or inconclusive.

SMILES | MCF10A rerep | PINK1 expr mod | ATXN2 expr inh | SW480 rereplic | ATXN viability | IL-1B inflam inh
Cn1nnnc1Sc1ncnc2scc(-c3ccccc3Cl)c12 | ? | 1% | 20µM* | 23% | ? | ·
Cn1c2c(c(=O)n(C)c1=O)C(C(F)(F)F)(C(F)(F)F)N=C(c1ccccc1Cl)N2 | 4% | -1% | -11% | -3% | i | 22
C(#Cc1ccccc1)C[N+]1(CC#Cc2cccc3ccccc23)CCCC1 | ? | 6% | ? | 4% | i | -62*
O=C(COC(=O)c1ccccc1OCCOc1ccccc1)Nc1ccc(Br)cc1 | · | 1% | · | · | · | ·
C=CCOc1ccc(CN(C)CC(O)COc2cccc3ccccc23)cc1 (centres undefined) | 14% | 0% | -25% | ? | i | -59*
C=CCN1C(=O)C(CC(=O)O)SC1=Nc1ccc(C)cc1 (centres undefined) | 2.6µM* | 1% | 5% | -19% | ? | 15
CN(C)CCNc1ncnc2c1sc1nc(N3CCOCC3)c3c(c12)CC(C)(C)SC3 | 21µM* | -5% | 20µM* | ? | ? | -80*
COc1ccc(Nc2nc(-c3sc(C)nc3C)cs2)cc1 | ? | 4% | · | 1.5µM* | ? | 41
CCOc1ccc(-n2c(-c3ccc(Cl)cc3)c[n+]3c2SCC3)cc1 | ? | 2% | ? | 1% | i | -86*
Nc1nc(=S)c2snnc2[nH]1 | · | 0% | · | · | · | ·
O=C(CCN1C(=O)/C(=C\c2ccccc2)SC1=S)NCCCN1CCOCC1 | ? | 0% | · | -2% | ? | -27
N#C/C(=C\c1ccc(N2CCOCC2)o1)c1nc2ccccc2[nH]1 | 3% | 14µM* | -19% | -2% | i | -21
Cc1nn(-c2ccccc2)c(Cl)c1C(=O)N1CCN(c2ncnc3c2cnn3-c2ccccc2)CC1 | ? | -3% | 18µM* | ? | · | -74*
COc1cc2c(cc1OC)/C(=C/C(=O)c1cccc([N+](=O)[O-])c1)NCC2 | ? | 6% | -31% | 5% | i | -60*
O=C1C(Nc2ccccc2)=C(N2CCCCC2)C(=O)c2ccccc21 | ? | 1% | -11% | 0%[9.22 µM] | ? | -3
CC(=O)c1ccc(NC(=O)Cn2c(=O)c3cccn3c3ccccc32)cc1 | · | 4% | · | · | · | ·
CC1(C)C(C=C(Cl)Cl)C1C(=O)Nc1ccc([N+](=O)[O-])cc1 (centres undefined) | ? | ? | ? | ? | i | -99*
C=CC[C@@H](CC(=O)OC(C)(C)C)C(=O)OC[C@H]1CCCN1C(=O)[C@@H](CC=C)CC(=O)N(CCO)Cc1ccccc1 | ? | -1% | 0% | 0% | i | -62*
COc1cc(/C=C2\SC(=Nc3ccccc3)NC2=O)cc(Cl)c1O | 21µM* | 7% | -11% | ? | ? | 31
CCc1nc2ccc(C(=O)Nc3cccc(NS(C)(=O)=O)c3)cn2c1N(C)C(=O)Cc1ccccc1 | · | 1% | -3% | · | i | -87*
CCN(CC)C(=O)CSc1nc(-c2ccccc2)cc(-c2ccc(OC)cc2)c1C#N | · | -1% | 8% | · | i | ·
CC(=O)N1CCN(CC(=O)Nc2ccc(C)c(S(=O)(=O)N(C)C)c2)CC1 | ? | 0% | -12% | -19% | i | -13
COc1ccc(OC)c(-c2nnc3n2N=C(c2ccc(OC)c(OC4CCCC4)c2)CS3)c1 | ? | 0% | ? | 0.73µM* | ? | ·
O=C(Nc1ccc(Br)cn1)c1ccc(Br)s1 | 18µM* | 11% | 30% | 8.2µM* | i | 17
Cc1cc(C)cc(NS(=O)(=O)c2ccc(-c3cc(C)no3)cc2)c1 | · | 7% | · | · | · | ·
SMILES | MCF10A rerep | PINK1 expr mod | ATXN2 expr inh | SW480 rereplic | ATXN viability | IL-1B inflam inh
COc1ccc(Nc2cc(Nc3cc(OC)c(OC)c(OC)c3)ncn2)cc1 | ? | 4% | 29% | 3% | i | -80*
CN(Cc1ccccc1)c1nc2c(S(=O)(=O)c3ccccc3)nnn2c2ccsc12 | · | 0% | · | · | · | ·
Cc1cccc(OCCn2c(-c3ccco3)nc3ccccc32)c1 | 252%[0.0737 µM] | 0% | 18% | 6.5µM* | i | -2
CCCCOc1ccc(CC(=O)N(C)OC)cc1 | · | 2% | · | · | · | ·
C[n+]1c(-c2ccccc2)cc2c(=Cc3ccc([N+](=O)[O-])cc3)c3ccccc3n21 | 9% | 4.5µM* | ? | 29% | ? | -98*
O=C(/C=C\NCC(=O)c1ccccc1)c1ccc(F)cc1 | 16% | ? | 20% | -3% | i | 14
COc1ccc(S(=O)(=O)N2CCC(C)CC2)cc1OC | -5% | 1% | · | -1% | i | -7
O=C(CN(Cc1ccco1)C(=O)c1ccc([N+](=O)[O-])cc1)Nc1ccccc1C(F)(F)F | 11% | 1% | · | 28% | i | -18
COc1ccc(Cl)cc1NC(=O)c1cc(S(=O)(=O)NC2CCCCCC2)ccc1F | · | 4% | · | · | · | ·
COc1ccc(C2=Nn3c(nnc3-c3ccncc3)SC2)cc1 | 17% | -4% | 29% | ? | i | 12
CSc1ncccc1C(=O)NCC1Cc2cc(F)cc(-c3cncnc3)c2O1 (centres undefined) | · | 1% | · | · | i | ·
Cc1ccc(S(=O)(=O)/N=C(\Sc2ccccc2)c2ccccc2)cc1 | ? | 2%[38.3 µM] | 20µM* | 25% | ? | -50*
Cc1ccc(S(=O)(=O)N2CCc3ccccc3CC2)cc1 | ? | 0% | ? | 15% | i | -85*
CCCc1ccc(C2=Nn3c(nnc3C(C)C)SC2)cc1 | 5% | 7% | ? | -13% | i | -91*
CCN(CC)S(=O)(=O)c1cc([N+](=O)[O-])ccc1N=Nc1c(O)[nH]c2ccccc12 | ? | 11µM* | -19% | 1% | i | 0
O=C(c1ccc(CS(=O)Cc2ccc(Cl)cc2)o1)N1CCN(c2ccccn2)CC1 (centres undefined) | 7% | -1% | -28% | 12% | i | -62*
Cc1ccc(C(=O)Nc2ccc(SC(F)F)cc2)s1 | -26% | 3% | 99% | -124% | ? | -59*
N[C@H]1CN(c2c(F)cc3c(=O)c(C(=O)O)cn(C4C[C@@H]4F)c3c2Cl)CC12CC2 (some centres undefined) | · | · | -1% | · | i | ·
Cc1nn(-c2nnc(NC3CCCCC3)nn2)c(C)c1Br | 0% | 7% | 114% | 2% | i | -75*
O=c1c2oc3ccccc3c2n(Cc2cccc(C(F)(F)F)c2)c(=O)n1Cc1ccc2c(c1)OCO2 | · | 0% | · | · | · | ·
CCc1ccc(NC(=O)N2CCN(Cc3cc(=O)n4nc(-c5ccccc5OC)sc4n3)CC2)cc1 | · | 8% | 4% | · | ? | ·
COc1ccc(CCNc2nc(-c3ccc(O)cc3)cs2)cc1OC | ? | 0% | ? | -20% | i | -62*
